# Measured values published in the supplement of paper PMC8728848.
# The entries come from a sample that favours the strongest signals as a whole.
# B1: Epa12 (Candida glabrata) (protein)
# chain: MGSSHHHHHHSSGLVPRGSHMLEPDNSLQIFDSFLSNPSKYPLGCSPKITNPKKGLSMELYSYPYRKKGSHPCWDPAYLDPNFPRVGYKKNKLIARVDGVSGDINFNFHPKRQCTPIADYLPPNFNYNEPITTTNFTMLLYGYFKPKVTGLHTFDISADDLLFMNFGAGNAFDCCRRDSTADTFGNYVAWAIWGRRIVRNKLTVRLDKGIYYPLRLFFNNRDYYGQMRLTFKTEHGSERITDFSDYFFSVDDTSEGCPGLITYESECADVKSSTVLETDYITIQAEKE
# Legend:
# Assay in all cases: glycan array binding signal (z-score within array); higher = stronger binding
# Conditions in all cases: glycan notation: IUPAC condensed, linker removed
# [1] = biological target: Fuc(a1-2)Gal(b1-4)Fuc(a1-3)]GlcNAc(b1-2)Man(a1-3)[Fuc(a1-2)Gal(b1-4)[Fuc(a1-3)]GlcNAc(b1-2)Man(a1-6)]Man(b1-4)GlcNAc(b1-4)GlcNAc
# How it was run: (§1)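 Glycan array data came from 3228 arrays in the Consortium for Functional Glycomics database, and only arrays with an available protein sequence were kept. Glycan names were put into IUPAC-condensed notation, and columns mapping to the same glycan were averaged. The binding signal is a within-array Z-score, averaged across arrays of one protein sequence run at different concentrations or buffers and across linkers. A negative Z-score can be read as non-binding.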
# [2] = biological target: Fuc(a1-2)[Gal(a1-4)]Gal(b1-4)GlcNAc
# How it was run: as §1
# [3] = biological target: Fuc(a1-2)[GalNAc(a1-3)]Gal(b1-3)GlcNAc(b1-3)GalNAc
# How it was run: as §1
# Fuc(a1-4)GlcNAc = biological target: Fuc(a1-4)GlcNAc
# How it was run: as §1
# Gal(a1-3)Gal(b1-3)GlcNAc = biological target: Gal(a1-3)Gal(b1-3)GlcNAc
# How it was run: as §1
# [4] = biological target: Gal(a1-3)Gal(b1-3)GlcNAc(b1-2)Man
# How it was run: as §1
# [5] = biological target: Gal(a1-3)Gal(b1-3)GlcNAc(b1-6)GalNAc
# How it was run: as §1
# [6] = biological target: Gal(a1-3)Gal(b1-4)GlcNAc(b1-2)Man(a1-3)[Gal(a1-3)Gal(b1-4)GlcNAc(b1-2)Man(a1-6)]Man(b1-4)GlcNAc(b1-4)GlcNAc
# How it was run: as §1
# [7] = biological target: Gal(a1-3)Gal(b1-4)[Fuc(a1-3)]GlcNAc(b1-2)Man(a1-3)[Gal(a1-3)Gal(b1-4)[Fuc(a1-3)]GlcNAc(b1-2)Man(a1-6)]Man(b1-4)GlcNAc(b1-4)GlcNAc
# How it was run: as §1
# [8] = biological target: Gal(a1-3)[Gal(a1-4)]Gal(b1-4)GlcNAc
# How it was run: as §1
# Gal(a1-4)Gal(b1-4)Gal = biological target: Gal(a1-4)Gal(b1-4)Gal
# How it was run: as §1
# Gal(a1-4)Gal(b1-4)GlcNAc = biological target: Gal(a1-4)Gal(b1-4)GlcNAc
# How it was run: as §1
# [9] = biological target: Gal(a1-4)Gal(b1-4)GlcNAc(b1-2)Man(a1-3)[Gal(a1-4)Gal(b1-4)GlcNAc(b1-2)Man(a1-6)]Man(b1-4)GlcNAc(b1-4)GlcNAc
# How it was run: as §1
# [10] = biological target: Gal(a1-4)Gal(b1-4)GlcNAc(b1-3)Gal(b1-4)Glc
# How it was run: as §1
# Gal(a1-4)GlcNAc = biological target: Gal(a1-4)GlcNAc
# How it was run: as §1
# Gal(b1-2)Gal = biological target: Gal(b1-2)Gal
# How it was run: as §1
# Gal(b1-3)Gal(b1-4)GlcNAc = biological target: Gal(b1-3)Gal(b1-4)GlcNAc
# How it was run: as §1
# Gal(b1-3)GalNAc = biological target: Gal(b1-3)GalNAc
# How it was run: as §1
# [11] = biological target: Gal(b1-3)GalNAc(a1-3)[Fuc(a1-2)]Gal(b1-4)GlcNAc
# How it was run: as §1
# [12] = biological target: Gal(b1-3)GlcNAc(a1-3)Gal(b1-4)GlcNAc
# How it was run: as §1
# [13] = biological target: Gal(b1-3)GlcNAc(b1-3)Gal(b1-4)GlcNAc(b1-2)Man(a1-3)[Gal(b1-3)GlcNAc(b1-3)Gal(b1-4)GlcNAc(b1-2)Man(a1-6)]Man(b1-4)GlcNAc(b1-4)GlcNAc
# How it was run: as §1
# [14] = biological target: Gal(b1-3)GlcNAc(b1-6)GalNAc
# How it was run: as §1
# [15] = biological target: Gal(b1-3)[Fuc(a1-4)]GlcNAc(b1-3)Gal(b1-4)[Fuc(a1-3)]GlcNAc
# How it was run: as §1
# Gal(b1-4)Glc6S = biological target: Gal(b1-4)Glc6S
# How it was run: as §1
# [16] = biological target: Gal(b1-4)GlcNAc(a1-6)Gal(b1-4)GlcNAc
# How it was run: as §1
# [17] = biological target: Gal(b1-4)GlcNAc(b1-2)Man(a1-3)Man(b1-4)GlcNAc(b1-4)GlcNAc
# How it was run: as §1
# [18] = biological target: Gal(b1-4)GlcNAc(b1-2)Man(a1-3)[Gal(b1-4)GlcNAc(b1-2)Man(a1-6)]Man(b1-4)GlcNAc(b1-4)GlcNAc
# How it was run: as §1
# [19] = biological target: Gal(b1-4)GlcNAc(b1-2)Man(a1-3)[Man(a1-6)]Man(b1-4)GlcNAc(b1-4)GlcNAc
# How it was run: as §1
# [20] = biological target: Gal(b1-4)GlcNAc(b1-2)Man(a1-6)Man(b1-4)GlcNAc(b1-4)GlcNAc
# How it was run: as §1
# [21] = biological target: Gal(b1-4)GlcNAc(b1-2)Man(a1-6)[GlcNAc(b1-2)Man(a1-3)]Man(b1-4)GlcNAc(b1-4)GlcNAc
# How it was run: as §1
binder,measurement,setting,value
B1,glycan array binding signal (z-score),[1],-0.132
same,glycan array binding signal (z-score),[2],4.84
same,glycan array binding signal (z-score),[3],-0.345
same,glycan array binding signal (z-score),Fuc(a1-4)GlcNAc,-0.241
same,glycan array binding signal (z-score),Gal(a1-3)Gal(b1-3)GlcNAc,1.71
same,glycan array binding signal (z-score),[4],3.52
same,glycan array binding signal (z-score),[5],4.44
same,glycan array binding signal (z-score),[6],2.04
same,glycan array binding signal (z-score),[7],-0.179
same,glycan array binding signal (z-score),[8],1.17
same,glycan array binding signal (z-score),Gal(a1-4)Gal(b1-4)Gal,-0.269
same,glycan array binding signal (z-score),Gal(a1-4)Gal(b1-4)GlcNAc,3.53
same,glycan array binding signal (z-score),[9],0.51
same,glycan array binding signal (z-score),[10],1.9
same,glycan array binding signal (z-score),Gal(a1-4)GlcNAc,5.7
same,glycan array binding signal (z-score),Gal(b1-2)Gal,0.125
same,glycan array binding signal (z-score),Gal(b1-3)Gal(b1-4)GlcNAc,3.49
same,glycan array binding signal (z-score),Gal(b1-3)GalNAc,0.135
same,glycan array binding signal (z-score),[11],-0.255
same,glycan array binding signal (z-score),[12],-0.242
same,glycan array binding signal (z-score),[13],-0.34
same,glycan array binding signal (z-score),[14],-0.093
same,glycan array binding signal (z-score),[15],-0.311
same,glycan array binding signal (z-score),Gal(b1-4)Glc6S,3.51
same,glycan array binding signal (z-score),[16],3.61
same,glycan array binding signal (z-score),[17],-0.259
same,glycan array binding signal (z-score),[18],0.425
same,glycan array binding signal (z-score),[19],-0.214
same,glycan array binding signal (z-score),[20],-0.206
same,glycan array binding signal (z-score),[21],-0.119
